Hits are enriched below; roughly 0.95% of the tested compounds scored in any of these assays.
RE007 growth inh = less growth of the S. pombe RE007 Vpr strain; S. pombe RE007 Vpr strain, BacTiter-Glo ATP luminescence, 24 h; Potency, µM (highest dose often 92.2 µM), inactives show at the top dose activity change, negative = less growth, usual class: inhibitors; 360,000 tested, 0.21% active; active = well fitted falling curve with a large enough effect; inconclusive = small, poorly fitted or top-dose-only effect; inactive = no such curve, though single readings can be large or run the other way; note: nearly all actives have a fitted effect of over 50% in size
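Fission yeast RE007 carrying one integrated HIV-1 vpr copy, seeded at OD 0.01 in PMG+AL medium with 23 nL pinned compound. Grown 24 h at 30 degrees; viability read by BacTiter-Glo luminescence after 5 min.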
Giardia FBPA inh-1 = inhibitors of Giardia lamblia fructose-1,6-bisphosphate aldolase; A8B2U2; purified Giardia FBPA; Potency, µM (top dose mostly 59.6 µM), for inactives: at the top dose activity, negative = inhibition, actives largely listed as inhibitors; 290,000 tested, 0.71% active; note: nearly all actives have a fitted effect of over 55% in size
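40 nM FBPA preincubated 10 min at RT with compound (up to 57.5 uM final), then substrate plus GAPDH/TPI/NAD/arsenate coupling and diaphorase/resazurin added. Fluorescence read after 20 min at RT, 525/598 nm.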
LmPK inh = blocks Leishmania mexicana pyruvate kinase activity | 290,000 tested, 0.37% active | Potency, µM (top dose mostly 57.5 µM), inactives show top-dose activity change, negative = inhibition, usual class: inhibitors | purified LmPK, Kinase-Glo ATP luminescence, 1 h
Target sequence (Q27686 whole entry, looked up): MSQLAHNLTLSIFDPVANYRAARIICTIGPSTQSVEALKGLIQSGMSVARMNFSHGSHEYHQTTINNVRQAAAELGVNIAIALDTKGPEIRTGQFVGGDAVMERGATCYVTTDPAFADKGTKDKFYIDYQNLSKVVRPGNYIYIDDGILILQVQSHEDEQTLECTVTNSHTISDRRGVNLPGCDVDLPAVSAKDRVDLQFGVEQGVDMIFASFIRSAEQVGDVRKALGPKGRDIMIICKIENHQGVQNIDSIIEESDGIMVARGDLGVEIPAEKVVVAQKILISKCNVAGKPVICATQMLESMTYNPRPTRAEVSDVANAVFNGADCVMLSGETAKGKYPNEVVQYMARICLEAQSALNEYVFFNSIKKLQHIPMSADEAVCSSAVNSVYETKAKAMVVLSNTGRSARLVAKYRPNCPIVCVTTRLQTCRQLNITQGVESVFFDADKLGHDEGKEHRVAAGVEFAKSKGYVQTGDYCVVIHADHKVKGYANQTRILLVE
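ATP generated from ADP (0.1 mM) and PEP (0.5 mM) by 0.1 nM LmPK over 1 h at room temperature (pH 7.2 imidazole buffer) was detected by coupled luciferase luminescence. Values were normalized to uninhibited and no-enzyme wells.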
Tb PYK inh = T. brucei pyruvate kinase inhibition; Q57TT1; TbPYK enzyme, Kinase-Glo Plus ATP luminescence, 45 min; Potency, µM (top dose mostly 76.8 µM), for inactives: top-dose activity, negative = inhibition, usual class: inhibitors; 410,000 tested, 0.12% active; note: nearly all actives have a fitted effect of over 50% in size
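ADP (130 uM final) triggers the TbPYK reaction after compound addition; incubation is 45 min at room temperature. Kinase-Glo Plus is then added and luminescence imaged. Normalized data are fitted to concentration-effect curves.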
Giardia growth = inhibitors of Giardia lamblia growth; Potency, µM (doses to about 57.5 µM), inactives show at the highest dose activity change, negative = inhibition, usual class: inhibitors; Giardia lamblia trophozoite growth inhibition; 1,500 tested, 5% active; AID 2785; shares compounds with Giardia FBPA inh-1;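 note: trophozoites exposed to compound for 48 h at 37 °C; nearly all actives have a fitted effect of over 70% in size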
Mammal cell tox = counter-screen for Giardia aldolase inhibitors: mammalian cell toxicity; Potency, µM (doses to about 57.5 µM), without a hit: at the highest dose viability change, negative = toxicity, hits mostly inhibitors; 1,500 tested, 4% active; AID 2786; mammalian cell viability counter-screen, qHTS; shares compounds with Giardia FBPA inh-1;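 note: Chinese hamster ovary cells used as mammalian cytotoxicity surrogate; viability measured as cellular ATP by luminescence; compound exposure lasted 48 h before reading; nearly all actives have a fitted effect of over 60% in size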
Giardia FBPA inh-2 = confirmation of Giardia fructose-bisphosphate aldolase inhibitors; purified Giardia aldolase enzyme activity, qHTS; AID 2787; Potency, µM (highest dose often 57.5 µM), for the others: top-dose activity change, negative = inhibition, usual class: inhibitors; 1,500 tested, 5% active; shares compounds with Giardia FBPA inh-1; note: nearly all actives have a fitted effect of over 45% in size
Rabbit FBPA inh = rabbit FBP aldolase inhibition by Giardia aldolase hits. shares compounds with Giardia FBPA inh-1. Rabbit muscle FBPA enzyme inhibition, selectivity counter-screen. Potency, µM (series often up to 57.5 µM), for the others: at the top dose activity, negative = inhibition, hits mostly inhibitors. 1,500 tested, 4% active. AID 2794; note: nearly all actives have a fitted effect of over 60% in size
GAPDH coupling = counter-screen for Giardia aldolase inhibitors: GAPDH coupling enzyme. shares compounds with Giardia FBPA inh-1. GAPDH coupling enzyme counterscreen, biochemical, qHTS. Potency, µM (highest dose often 57.5 µM), for the others: at the highest dose activity change, negative = inhibition, most hits filed as inhibitors. 1,500 tested, 6% active. AID 2795; note: nearly all actives have a fitted effect of over 55% in size
An asterisk follows results filed as active; ? = inconclusive; / = no result given; ! = not confirmed by another sample; [ ] = dose if it differs, or a comment. Unless noted, calls come from the whole dose curve; as a rule, active = well fitted curve in the direction sought with a large enough effect; inconclusive = small, poorly fitted or top-dose-only effect, or another doubt; inactive = no such curve, though single readings can be large; an effect the other way counts as inactive or inconclusive. % is set by controls: 0 for no effect and ±100 for the full control effect; potency is the fitted concentration of half-maximal effect.

SMILES	RE007 growth inh	Giardia FBPA inh-1	LmPK inh	Tb PYK inh	Giardia growth	Mammal cell tox	Giardia FBPA inh-2	Rabbit FBPA inh	GAPDH coupling
O=C(CSC(=S)N1CCCC1)c1cc(Br)cc(Br)c1O	-5%	14µM*	2%	-7%	?	25µM*	-23%	-26%	?
COc1cc(CC(=O)Nc2nccs2)cc(OC)c1OC	-6%	1%	-5%	1%	/	/	/	/	/
O=C(O)Cc1cccc(OCCCN(Cc2cccc(C(F)(F)F)c2Cl)CC(c2ccccc2)c2ccccc2)c1	/	-10%	/	6%	/	/	/	/	/
O=C(O)C1CC=CC2CCN(C3CC3)C(=O)C21 (stereo unspecified)	/	2%	/	/	/	/	/	/	/
CCOC(=O)c1c(-c2ccc(Cl)cc2)csc1NC(=O)CNCc1ccco1	5%	16µM*	-4%	18%	-3%	-26%	-8%	-3%	-2%
OC[C@H]1OC(O)[C@@H](O)[C@@H](O)[C@H]1O (stereo partly specified)	/	-5%	/	/	/	/	/	/	/
Cc1ccc(NC(=O)CN(C)C2CCCCC2)cc1Cl	8%	20µM*	-6%	-4%	18%	2%	8%	2%	1%
O=C(NCCCN1CCCC1)[C@H](CSCc1ccccc1)N1Cc2ccccc2C1=O	18%	18µM*	6%	4%	-3%[10.4 µM]	-29%	11%	2%	17%
O=C(N/N=C/c1ccccn1)c1cccc(S(=O)(=O)N2CCCC2)c1	11%	16µM*	3%	1%	4%[10.4 µM]	5%	6%	7%	0%
Cc1ccc(CN2CCCC(C(=O)N3CCCC3)C2)cc1 (stereo unspecified)	-9%	25µM*	-4%	0%	-4%[10.4 µM]	9%	6%	8%	5%
Nc1nonc1C(=O)NCCN=Cc1ccccc1O	7%	-18%	-10%	1%	/	/	/	/	/
COc1ccc(-c2coc3cc(O)ccc3c2=O)c(OC)c1O	/	-10%	/	/	/	/	/	/	/
O=C(CSc1n[nH]c(-c2cccnc2)n1)Nc1ccccc1[N+](=O)[O-]	-18%	25µM*	-4%	0%	?	-7%	-6%	2%	5%
CCOC(=O)c1[nH]c2cc(OC)c(OC)cc2c1N	-11%	-18%	7%	-17%	/	/	/	/	/
CC(C)OC(=O)CC1C(=O)NCCN1C(=S)NC(=O)c1ccccc1 (stereo unspecified)	6%	11µM*	3%	-18%	-13%	11%	7%	5%	8%
CN(CCc1ccccn1)Cc1ccc(Cl)c(Cl)c1	-22%	?	0%	-6%	/	/	/	/	/
Cc1cccc(C(=O)OCCN2CCOCC2)c1	-4%	14µM*	-2%	2%	?	2%	3%	9%	9%
COC(=O)c1ccc(NC(=S)NC(=O)c2cccnc2)cc1	-1%	7.1µM*	-2%	-5%	-13%[38.3 µM]	-22%	1%	10%	5%
COc1ccc(CN2CCN(C(C)C(=O)N(C)Cc3cccc(F)c3)CC2)cc1OC (stereo unspecified)	-29%	16µM*	-6%	23%	?	3%	6%	6%	9%
COc1ccc(O[C@H]2C=C[C@@H](c3ccccc3)O[C@H]2COC(=O)N2CCCCC2)cc1	/	-1%[12.9 µM]	/	/	/	/	/	/	/
S=C(Nc1ccccc1)c1ccccn1	?	3.2µM*!	?	-1%	-14%[38.3 µM]	20µM*	-8%	-8%	-10%
CC(=O)Nc1ccc(NC(=O)C/C(C)=N/NC(N)=S)cc1	-7%	16µM*	3%	-4%	-14%	9%	-2%	7%	4%
COc1ccc(OC)c(/C(C)=N/Nc2ccc(C(=O)O)cc2)c1	-4%	17%	1%	-9%	/	/	/	/	/
COc1ccc(OC)c(-c2csc(NC(=O)c3ccc(F)cc3)n2)c1	-10%	22µM*	1%	-8%	-9%[10.4 µM]	-17%	3%	6%	2%
O=C(O)CCCCCn1c(SCC(=O)c2ccc(O)c(O)c2)nc2ccsc2c1=O	12%	4µM*	1%	0%	4%[10.4 µM]	3%	-9%	-11%	20%
SMILES	RE007 growth inh	Giardia FBPA inh-1	LmPK inh	Tb PYK inh	Giardia growth	Mammal cell tox	Giardia FBPA inh-2	Rabbit FBPA inh	GAPDH coupling
C[C@]12O[C@H](C[C@]1(O)CO)n1c3ccccc3c3c4c(c5c6ccccc6n2c5c31)CNC4=O	/	/	/	-7%	/	/	/	/	/
Cc1csc(NC(=S)NC(=O)c2ccccc2)n1	-13%	7.9µM*	-11%	0%	?	50µM*	-5%	-7%	-7%
c1ccc(C2=NNC(c3ccccn3)=NN2)nc1	-10%	7.9µM*	-22%	-19%	?	0%	-26%	-23%	?
Cc1csc(NC(=O)c2cccc(C)c2C)n1	0%	-3%	-5%	-9%	/	/	/	/	/
CN1C(=O)/C(=C2\SC(=S)N(NC(=O)c3cccnc3)C2=O)c2ccccc21	0%	7.1µM*	2%	-3%	11µM*	7%	-3%	6%	-4%
Cc1ccc(NC(=O)NC2CCCCC2)cc1Cl	10%	0%	1%	-16%	/	/	/	/	/
CCOc1cccc(OCCOCCN2CCCC2)c1	-5%	-9%	-11%	-14%	/	/	/	/	/
Cc1ccc(-n2c(SCC(=O)Nc3cccc(Cl)c3)nc3n[nH]c(C)c3c2=N)cc1	/	/	/	2%	/	/	/	/	/
CCN(CC)c1ccc(N)cc1S(=O)(=O)Nc1ccccc1OC	0%	16µM*	-14%	?	13%[10.4 µM]	0%	1%	4%	16%
O=C1C2C3C=CC(CO)(O3)C2C(=O)N1c1ccc(-c2ccccc2)cc1 (stereo unspecified)	/	-11%	?	/	/	/	/	/	/
Cc1cc(C(F)F)nn1CC(=O)NC1C(=O)N2C(C(=O)O)=C(CSc3nnnn3C)CSC12 (stereo unspecified)	-2%	?	-4%	-15%	/	/	/	/	/
O=[N+]([O-])c1cc(F)c2cccnc2c1O	?	20µM*	2%	-13%	?	-19%	?	?	32µM*
COc1ccc(N2C(=O)CC(Sc3ncn[nH]3)C2=O)c(OC)c1 (stereo unspecified)	4%	?	-22%	?	/	/	/	/	/
Cc1ccc(CN2CCN(C(=O)c3ccco3)CC2)cc1	-17%	1%	-2%	5%	/	/	/	/	/
COC(=O)C[C@H]1c2ccccc2C2=C(C[C@@H](C)[C@H]3C(=O)NC(=O)[C@@H]23)N1C(=O)OC	/	6%[12.9 µM]	2%[11.5 µM]	/	/	/	/	/	/

Source: PubChem
